An excerpt weighted towards active compounds, which were near 12% of everything screened.
G9a block: qHTS Assay for Inhibitors of Histone Lysine Methyltransferase G9a | Potency, µM (top dose mostly 102 µM), for inactives: top-dose activity, negative = inhibition, usual class: inhibitors | G9a H3K9 monomethylation, AlphaScreen, 2 h | Histone-lysine N-methyltransferase EHMT2 (Homo sapiens), Q96KQ7 | hit rate 8.8% among 350,000; note: potency is the fitted concentration of half-maximal effect; % is set by controls: 0 for no effect and ±100 for the full control effect; nearly all actives have a fitted effect of over 75% in size
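Compounds were preincubated with 20 nM G9a for 15 min, after which biotinylated H3K9 peptide (500 nM) and SAM (20 uM) started a 2 h room-temperature reaction. Monomethylated product was quantified by antibody-based AlphaScreen chemiluminescence.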
JMJD2A Tudor inh: qHTS Assay for Inhibitors of JMJD2A-Tudor Domain; AlphaScreen JMJD2A-Tudor / H3K4me3 peptide binding; Potency, µM (titrated, usually from 114 µM), inactives show at the top dose activity change, negative = inhibition, usual class: inhibitors; hit rate 4.4% among 390,000; AID 504339, 2011; note: potency is the fitted concentration of half-maximal effect; % is set by controls: 0 for no effect and ±100 for the full control effect; nearly all actives have a fitted effect of over 50% in size
HP1b chromo inh: HTS for Inhibitors of HP1-beta Chromodomain Interactions with Methylated Histone Tails; AlphaScreen HP1-beta / biotin-H3K9me3 peptide binding; Chromobox protein homolog 1 (Homo sapiens), P83916; Potency, µM (highest dose often 114 µM), inactives show at the top dose activity change, negative = inhibition, hits mostly inhibitors; hit rate 0.56% among 390,000; AID 540317, 2011; note: potency is the fitted concentration of half-maximal effect; nearly all actives have a fitted effect of over 70% in size
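Compound inhibition of the preformed complex between 50 nM HP1-beta and 50 nM biotinylated H3K9me3 peptide was read by AlphaScreen. Buffer was PBS pH 7.4 with 0.01% Tween-20. Incubations ran 30 min at room temperature, with 10 ug/mL donor/acceptor beads.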
L3MBTL1 block: qHTS Assay for the Inhibitors of L3MBTL1 | Lethal(3)malignant brain tumor-like protein 1 (Homo sapiens), Q9Y468 | AlphaScreen L3MBTL1–H3K9me1 peptide binding | Potency, µM (top dose mostly 57.1 µM), without a hit: at the top dose activity, negative = inhibition, most hits filed as inhibitors | hit rate 0.66% among 230,000 | AID 485360, 2010; note: potency is the fitted concentration of half-maximal effect; % is set by controls: 0 for no effect and ±100 for the full control effect; nearly all actives have a fitted effect of over 60% in size
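L3MBTL1 (50 nM) pre-complexed 30 min with biotinylated H3(1-15)K9me1 peptide (75 nM), then compounds added for 30 min at room temperature; AlphaScreen streptavidin donor/nickel chelate acceptor beads (10 ug/mL final) read after 30 min dark incubation.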
Sfp PPTase inh: qHTS Assay for Inhibitors of Bacillus subtilis Sfp phosphopantetheinyl transferase (PPTase). 4'-phosphopantetheinyl transferase ffp (Bacillus subtilis), Q9F4F7. Biochemical Sfp PPTase activity, qHTS. Potency, µM, inactives show largest response in the series, negative = inhibition, usual class: inhibitors. hit rate 3.5% among 310,000;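 note: the enzyme is Sfp with the accession as filed and its product quenches rhodamine fluorescence; potency is the fitted concentration of half-maximal effect; 0% = enzyme reaction without inhibitor and -100% = no enzyme wells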
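Reaction rates are the 30-min fluorescence difference (ex 525, em 598 nm) in wells containing 15 nM Sfp, 5 uM rhodamine-CoA and 12.5 uM BHQ-2-YbbR at pH 7.6 with 10 mM MgCl2.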
BAZ2B block: qHTS Assay for Inhibitors of BAZ2B | Bromodomain adjacent to zinc finger domain protein 2B (Homo sapiens), Q9UIF8 | AlphaScreen BAZ2B-H3K14Ac peptide displacement | Potency, µM (top dose mostly 114 µM), inactives show top-dose activity change, negative = inhibition, usual class: inhibitors | hit rate 4.4% among 360,000; note: potency is the fitted concentration of half-maximal effect; % is set by controls: 0 for no effect and ±100 for the full control effect; nearly all actives have a fitted effect of over 60% in size
Target sequence (Q9UIF8 whole entry, looked up, the tested form may be a part): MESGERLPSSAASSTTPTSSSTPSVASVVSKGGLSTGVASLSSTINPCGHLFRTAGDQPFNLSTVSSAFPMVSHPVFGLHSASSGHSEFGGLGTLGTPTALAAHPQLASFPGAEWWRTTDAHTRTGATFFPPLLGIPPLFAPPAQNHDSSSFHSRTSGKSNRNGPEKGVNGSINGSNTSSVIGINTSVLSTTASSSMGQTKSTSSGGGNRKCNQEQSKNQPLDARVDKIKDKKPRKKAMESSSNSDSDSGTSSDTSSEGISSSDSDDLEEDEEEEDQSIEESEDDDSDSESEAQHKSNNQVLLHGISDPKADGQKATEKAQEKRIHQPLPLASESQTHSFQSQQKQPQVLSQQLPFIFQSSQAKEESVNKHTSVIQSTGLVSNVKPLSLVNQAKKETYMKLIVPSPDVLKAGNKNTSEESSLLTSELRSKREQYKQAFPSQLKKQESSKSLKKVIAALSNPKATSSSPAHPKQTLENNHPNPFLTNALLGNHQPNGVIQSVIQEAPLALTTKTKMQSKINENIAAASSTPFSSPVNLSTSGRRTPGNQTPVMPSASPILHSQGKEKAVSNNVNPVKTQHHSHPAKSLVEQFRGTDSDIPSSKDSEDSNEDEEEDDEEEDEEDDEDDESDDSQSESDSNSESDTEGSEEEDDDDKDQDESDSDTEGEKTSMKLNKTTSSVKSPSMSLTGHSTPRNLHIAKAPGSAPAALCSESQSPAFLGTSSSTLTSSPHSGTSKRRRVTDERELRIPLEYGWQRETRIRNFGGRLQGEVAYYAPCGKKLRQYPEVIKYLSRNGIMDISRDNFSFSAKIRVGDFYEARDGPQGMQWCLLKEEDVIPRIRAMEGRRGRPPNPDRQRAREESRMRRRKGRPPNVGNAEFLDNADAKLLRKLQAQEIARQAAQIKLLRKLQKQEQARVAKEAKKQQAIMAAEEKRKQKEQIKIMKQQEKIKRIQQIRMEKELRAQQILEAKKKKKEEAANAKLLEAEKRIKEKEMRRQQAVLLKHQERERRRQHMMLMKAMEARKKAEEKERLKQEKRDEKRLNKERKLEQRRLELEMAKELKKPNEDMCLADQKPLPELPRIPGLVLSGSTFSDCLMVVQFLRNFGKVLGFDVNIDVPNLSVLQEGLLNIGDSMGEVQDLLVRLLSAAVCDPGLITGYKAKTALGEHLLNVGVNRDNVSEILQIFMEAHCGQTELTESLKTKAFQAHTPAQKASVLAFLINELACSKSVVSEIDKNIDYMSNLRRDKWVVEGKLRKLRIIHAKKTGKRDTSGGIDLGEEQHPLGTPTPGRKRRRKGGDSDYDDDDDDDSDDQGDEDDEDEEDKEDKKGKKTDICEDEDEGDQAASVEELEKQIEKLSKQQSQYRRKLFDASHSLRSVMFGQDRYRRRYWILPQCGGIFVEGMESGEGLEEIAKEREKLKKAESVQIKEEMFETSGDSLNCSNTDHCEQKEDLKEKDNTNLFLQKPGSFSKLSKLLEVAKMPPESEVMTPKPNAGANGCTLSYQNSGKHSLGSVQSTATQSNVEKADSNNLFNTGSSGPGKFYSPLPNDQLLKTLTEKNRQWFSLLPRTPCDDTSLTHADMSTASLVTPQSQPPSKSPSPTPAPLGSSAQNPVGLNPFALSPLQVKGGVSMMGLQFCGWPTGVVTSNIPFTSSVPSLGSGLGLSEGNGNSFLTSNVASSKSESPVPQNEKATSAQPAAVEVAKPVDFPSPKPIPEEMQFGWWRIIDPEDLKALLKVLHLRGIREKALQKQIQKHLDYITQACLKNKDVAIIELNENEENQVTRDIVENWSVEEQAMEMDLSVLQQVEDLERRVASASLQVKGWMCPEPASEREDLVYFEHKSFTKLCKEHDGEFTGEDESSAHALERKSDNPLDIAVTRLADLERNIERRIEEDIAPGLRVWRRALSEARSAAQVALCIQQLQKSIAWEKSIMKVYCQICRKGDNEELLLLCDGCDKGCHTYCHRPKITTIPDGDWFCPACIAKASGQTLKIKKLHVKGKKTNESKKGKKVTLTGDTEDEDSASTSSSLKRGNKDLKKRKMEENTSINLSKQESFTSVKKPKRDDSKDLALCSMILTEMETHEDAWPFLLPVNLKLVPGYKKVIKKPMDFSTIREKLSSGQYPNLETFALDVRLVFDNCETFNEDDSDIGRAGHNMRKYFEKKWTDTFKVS
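Complex of BAZ2B and biotin-H3K14Ac (50 nM apiece) forms over 30 min at RT, then faces library compounds up to 110 uM for another 30 min; AlphaScreen beads added, 20 min dark incubation, luminescence read.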
12-hLO 8HQ R1: Cuvette-Based Assay for Inhibitors of 12-hLO (12-human lipoxygenase): 8HQ Series - Round 1; hit rate 60% among 35; shares compounds with BAZ2B block; AID 2163, 2009; purified 12-hLO, cuvette UV 234 nm product formation; Potency, µM, most hits filed as inhibitors;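 active = compounds that slowed 12-hLO product formation enough to yield a measured IC50 potency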
KDM4E inh: Inhibitors of Human Jumonji Domain Containing 2E (JMJD2E): 8HQs - Round 1 | Potency, µM (highest dose often 57 µM), without a hit: at the top dose activity, negative = inhibition, actives largely listed as inhibitors | AID 493212, 2011 | hit rate 89% among 130 | JMJD2E demethylase, FDH-coupled NADH fluorescence (FDH is formaldehyde dehydrogenase) | shares compounds with BAZ2B block
ME-1 growth: qHTS Assay for Compounds Blocking the Interaction Between CBF-beta and RUNX1 for the Treatment of Acute Myeloid Leukemia: ME-1 cellular proliferation | Potency, µM (titrated, usually from 56.1 µM), for the others: top-dose activity change, negative = inhibition, usual class: inhibitors | hit rate 20% among 140 | ME-1 cell proliferation, ATP luminescence, 48 h | AID 504370, 2011 | shares compounds with BAZ2B block
An asterisk follows results filed as active; i = inactive; ? = inconclusive; · = no result given; ! = a repeat was not active; [ ] = another dose, or the depositor's remark. Unless noted, calls come from the whole dose curve; as a rule, active = well fitted curve in the direction sought with a large enough effect; inconclusive = small, poorly fitted or top-dose-only effect, or another doubt; inactive = no such curve, though single readings can be large; an effect the other way counts as inactive or inconclusive.

SMILES | G9a block | JMJD2A Tudor inh | HP1b chromo inh | L3MBTL1 block | Sfp PPTase inh | BAZ2B block | ME-1 growth | others
N#Cc1ccccc1NC(=O)CSc1nnc(-c2ccccc2)n1-c1ccccc1 | ? | 1% | 28% | 1% | 15% | 3% | ·
COc1ccc2c(c1)-c1nc(N)sc1CC2 | 25µM* | ? | ? | -23% | -13% | ? | 8%[25.6 µM]
CS(=O)(=O)c1ccc([C@@H](O)[C@@H](COC(=O)CN)NC(=O)C(Cl)Cl)cc1 | 3%[12.7 µM] | · | · | · | -4% | · | ·
COc1ccc(N2C(=O)/C(=C/c3ccc([N+](=O)[O-])cc3)N=C2C)c(OC)c1 | ? | -23% | -9% | -8% | 1% | -15% | ·
COc1ccc2nc(SCC(N)=O)[nH]c2c1 | -25%[12.7 µM] | -2% | 36% | -3% | 7% | 4% | ·
CCC(=O)NC(c1cc(Cl)c2cccnc2c1O)C(C)C (stereo not drawn) | 26%[12.7 µM] | ? | 9% | ? | · | 79µM* | · | 12-hLO 8HQ R1=1.2µM*;KDM4E inh=20µM*
NC(Cc1ccc(O)c(O)c1)C(=O)O (stereo not drawn) | · | · | · | · | -81% | · | ?
CN(C(=O)c1ccc(OCC=C(c2ccccc2)c2ccccc2)cc1)c1ccccc1I | · | -18% | 17% | · | -7% | · | ·
O=C1c2ccccc2C(=O)N1/N=C/c1ccc(O)c(O)c1O | ? | 22µM* | 22µM* | · | 7.9µM* | ? | ?
CCC(=O)NC(c1cc(Cl)c2cccnc2c1O)C1CC1 (stereo not drawn) | 19%[12.7 µM] | 79µM* | 52% | -11% | · | 32µM* | · | 12-hLO 8HQ R1=1.6µM*;KDM4E inh=32µM*
COc1cc(C(=O)N(Cc2ccc(F)cc2)Cc2ccco2)cc(OC)c1OC | -33%[59 µM] | -28% | 7% | · | · | -16% | ·
Cn1nnnc1Sc1ncnc2scc(Br)c12 | · | 5% | 47% | 5% | · | · | ·
O=C(OCC1OC(OC(=O)c2cc(O)c(O)c(OC(=O)c3cc(O)c(O)c(O)c3)c2)[C@@H](OC(=O)c2cc(O)c(O)c(OC(=O)c3cc(O)c(O)c(O)c3)c2)C(OC(=O)c2cc(O)c(O)c(OC(=O)c3cc(O)c(O)c(O)c3)c2)C1OC(=O)c1cc(O)c(O)c(OC(=O)c2cc(O)c(O)c(O)c2)c1)c1cc(O)c(O)c(OC(=O)c2cc(O)c(O)c(O)c2)c1 (stereo partly drawn) | ? | · | · | · | 11µM* | · | 22µM*
CCN(Cc1ccccc1)C(=O)Cn1c(=O)n(-c2ccccc2)c(=O)c2c1c1cc(C)ccc1n2C | -2%[59 µM] | 12% | 39% | · | · | ? | ·
CCOc1cc2[nH]c(=S)n(C(C)C)c(=O)c2cc1OCC | 3% | -4% | 49% | · | 1% | 17% | ·
CCN1C(=O)C(CC(=O)Nc2ccc(OC)cc2)N(CCN2CCOCC2)C1=S (stereo not drawn) | -37% | -4% | 27% | 1% | 19% | -1% | ·
N[C@H](Cc1ccc(O)c(O)c1)C(=O)O | 18µM* | · | · | · | ? | · | -10%
Nc1nc(-c2ccccc2)c(N=Nc2ccc(Cl)cc2)s1 | 2µM* | ? | ? | -18% | 25µM* | ? | 2%[25.6 µM]
COc1cc(/C=N/NC(=O)c2cncc(Br)c2)cc([N+](=O)[O-])c1O | ? | -22%[11.4 µM] | 35% | 32µM* | 9% | 8.9µM* | 35µM*
Nc1ccc(N)c(C(=O)O)c1 | 7.9µM* | 3.5µM* | 3.2µM* | · | ? | 4µM* | -11%
CC(=O)NC(c1cc(F)c2cccnc2c1O)C1CC1 (stereo not drawn) | ? | 79µM* | 33% | ? | · | 50µM* | · | 12-hLO 8HQ R1=i;KDM4E inh=29µM*
COc1ccc(C)cc1NC(=O)CN1C(=O)CCc2cc(S(=O)(=O)N3CCOCC3)ccc21 | 0%[59 µM] | ? | 36% | · | · | ? | ·
CC(=O)Oc1cc(-c2coc3cc(OC(C)=O)c(OC(C)=O)c(OC(C)=O)c3c2=O)cc(OC(C)=O)c1OC(C)=O | -140%[2.33 µM] | · | · | · | -91% | · | 4%
CCC(=O)NC(c1ccco1)c1cc(Br)c2cccnc2c1O (stereo not drawn) | 4%[12.7 µM] | · | · | -22% | · | 28µM* | · | 12-hLO 8HQ R1=2µM*;KDM4E inh=32µM*
Cc1ccc(NC(=O)CSc2ccc(-c3cccs3)nn2)cc1Cl | -6%[59 µM] | -24% | -11% | · | · | -36% | ·
SMILES | G9a block | JMJD2A Tudor inh | HP1b chromo inh | L3MBTL1 block | Sfp PPTase inh | BAZ2B block | ME-1 growth | others
Oc1ccc(Cl)cc1CNc1ccccn1 | 16% | -15% | 30% | 0% | 16% | 6% | ·
O=C1C(CCC(O)c2ccc(F)cc2)C(c2ccc(O)cc2)N1c1ccc(F)cc1 (stereo not drawn) | -9%[2.33 µM] | · | · | · | 15% | · | 8%
c1ccc(CSc2ccc(-c3ccccn3)nn2)nc1 | 47% | ? | -4% | · | -24% | 4.5µM* | ?
CC(=O)NC(c1ccco1)c1cc(Cl)c2ccc(N3CCCCC3)nc2c1O (stereo not drawn) | 4µM* | · | · | -6% | · | ? | · | 12-hLO 8HQ R1=i;KDM4E inh=20µM*
COc1cc(C2c3cc4c(cc3C(OC3OC5COC(C)O[C@@H]5C(O)C3O)C3COC(=O)C23)OCO4)cc(OC)c1O (stereo partly drawn) | -4%[2.33 µM] | · | · | · | -8% | · | 0.79µM*
NCCc1ccc(O)c(O)c1 | 8.9µM* | 32µM* | 14µM* | 2% | 79µM*! | ? | -14%
Nc1ccn([C@@H]2O[C@H](CO)[C@@H](O)[C@@H]2O)c(=O)n1 | -13%[59 µM] | 0% | 29% | 6% | 2% | ? | 0.28µM*
CCn1c2ccccc2c2cc(NC(=O)c3ccc([N+](=O)[O-])cc3)ccc21 | ? | -20% | 7% | -1% | -20% | 7% | ·
